# The panel holds about 83,000 compounds, 20% with a hit somewhere; the sample as a whole holds those more often.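 Compound tested at a single concentration for 48 hours in 96-well plates; a percent growth value below 10 was scored as active.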 Activity calls are given as the source filed them.
# Tested on: MDA-MB-468 breast
# Assay: NCI-60 one-dose screen, 48 h (100 = growth as untreated, 0 = no growth, -100 = all killed)
# Details: 10 µM unless noted
row,Structure (SMILES),growth
1,CC12O[C@H](C[C@@H](OC(=O)c3ccccc3)[C@H]1O)n1c3ccccc3c3c4c(c5c6ccccc6n2c5c31)C(=O)NC4=O,81.1% (inactive)
2,CC(C)N1CCN(c2ccc(OC[C@H]3CO[C@](Cn4cncn4)(c4ccc(Cl)cc4Cl)O3)cc2)CC1,78.9% (inactive)
3,CCCCNCCC(O)c1cc2ccc(C(F)(F)F)cc2c2cc(C(F)(F)F)ccc12 (stereo not given),-91% (active)
4,COc1cc(N2C(=O)[C@H](c3ccccc3)C2c2ccc(SC)cc2)cc(OC)c1OC (stereo not given in full),-9.99% (active)
5,CC(C)NC(=O)OCc1c(COC(=O)NC(C)C)c(-c2ccc(Cl)c(Cl)c2)n2c1SCC2,-73.9% (active)
6,CCOC(=O)c1c(C)c2c(n1C)CSc1cc(C(=O)c3ccccc3)c(=O)[nH]c1-2,96.6% [100 µM] (inactive)
7,Cc1nc2ccccc2n1CC1NC(=O)NC1=O (stereo not given),97.6% (inactive)
8,C#CC[C@@H]1C[C@]2(C)[C@H]3CC[C@@H]4[C@H]5C(C(=C)C)CC[C@]5(C(=O)NCCCCCCCCN)CC[C@@]4(C)[C@]3(C)CC[C@H]2C(C)(C)[C@H]1OC(C)=O (stereo not given in full),105% (inactive)
9,O=C(N/N=C/c1ccc(O)cc1O)c1cccnc1,6.57% (active)
10,CC(=O)CSc1ncnc2nc[nH]c12,40.6% (inactive)
11,CCCC[P+](c1ccccc1)(c1ccccc1)c1ccccc1,-6.92% (active)
12,N#Cc1ccccc1OCC(=O)Nc1nc2c(s1)COc1ccccc1-2,98.7% (inactive)
13,Fc1cc(Nc2ccc3c(OCCCN4CCOCC4)cccc3n2)ccc1Cl,28.5% (inactive)
14,CCN1C(=O)/C(=C/C(=O)OC)S/C1=N\NC(=O)c1cc2ccc1/C=C\c1ccc(cc1)/C=C\2,87.3% (inactive)
15,CCNc1ncnc2n[nH]nc12,97.2% (inactive)
16,CCOC(=O)NCCc1nc2c([nH]1)c(=O)n(C)c(=O)n2C,112% (inactive)
17,COc1ccc(-c2nn(-c3cccc(Cl)c3)cc2-c2c(C#N)c(=O)n3[nH]c(-c4ccccc4)nc3c2C#N)cc1,97.6% (inactive)
18,COc1cc(/C=N/NC(=O)Cn2c(-c3ccc(C)o3)nc3ccccc32)ccc1OCc1ccccc1,76.6% (inactive)
19,COc1cc(C2C(C(=O)OCc3ccccc3)=C(C)NC(C)=C2C(=O)OCc2ccccc2)cc(OC)c1OC,11.6% (inactive)
20,CCOC(=O)/C=C1\S/C(=N\Nc2cc(=O)[nH]c3ccc(Br)cc23)N(c2ccccc2)C1=O,56.1% (inactive)

row,Structure (SMILES),growth
1,C/C(Cc1ccc(Cl)cc1)=C(/c1ccc(Cl)cc1)c1ccc(OCCN(C)C)cc1,17.2% (inactive)
2,CCSc1ncnc2c1ncn2C1OC(CO)C(O)C1O (stereo not given),15.8% (inactive)
3,Brc1cnc2[nH]cc(-c3nnc(-c4ccccc4)o3)c2c1,60.3% (inactive)
4,COc1cc2nc(-c3ccc(Cl)cc3)cc(OCCCNCC3CCCO3)c2cc1OC (stereo not given),46.2% (inactive)
5,CCN(CC)CCOc1cccc2c1C(=O)c1cccc(OCCN(CC)CC)c1C2=O,8.32% (active)
6,N=C(N)c1ccc(-c2ccc(-c3ccccc3)o2)cc1,-68.6% (active)
7,CC(=O)Oc1ccc(OC(C)=O)c2ccccc12,-53.2% (active)
8,Oc1c(Cl)cc(Cl)cc1/C=N/Nc1nnc(N/N=C/c2cc(Cl)cc(Cl)c2O)c2ccccc12,-29.9% (active)
9,COc1ccc2c(-c3ccc(F)cc3)c(C#N)c(=NC(C)=O)oc2c1,-8.32% (active)
10,CCSc1nc(-c2ccco2)n2nc(-c3ccco3)cc2n1,-67.7% (active)
11,O=C(CCN1CCCC1)Nc1ccc2c(Nc3ccc(F)cc3)c3ccccc3nc2c1,-66.6% (active)
12,COC(=O)C1=NNC(=S)N(c2cc(C)[nH]n2)C(=O)C1,108% (inactive)
13,Cc1cc2ccccc2c[n+]1CC(=O)c1ccc(-c2ccccc2)cc1,13.3% (inactive)
14,CN(CCCCCl)P(=O)(OCc1ccc([N+](=O)[O-])o1)C(F)(F)C[C@H](NC(=O)CNC(=O)c1ccc(N=[N+]=[N-])cc1)C(=O)NCCc1ccc(O)cc1 (stereo not given in full),12.5% (inactive)
15,COc1ccc(/C=C2\Oc3cc(OCCN4CCC(Cc5ccccc5)CC4)ccc3C2=O)cc1OC,31% (inactive)
16,O=c1n(C2OC(CO)C(O)C2O)ccc2nccn12 (stereo not given),122% (inactive)
17,Nc1cc(-c2c[nH]c3ccc(Br)cc23)nc2cc(-c3c[nH]c4ccc(Br)cc34)nn12,-4.03% (active)
18,CN(C)c1ccc(/C=C/C=N/NC(=O)c2cc(O)c(O)c(O)c2)cc1,89.1% (inactive)
19,CCOC(=O)C(=Cc1ccc(Br)cc1)C(=O)OCC,-73.3% (active)
20,OC1CCN(CCCOc2c3ccc(Cl)cc3nc3c2oc2ccccc23)CC1,-43.9% (active)
